# Source: PubChem BioAssay (EPA / NIEHS)
# Inconclusive results are not listed. Active and inactive are the calls of the source. Rule for the calls, unless noted: active = hit-call score of the fitted dose curve at least 0.9, where 1 is the maximum; inactive = score below 0.9.
# What was measured:
# [1] = ACEA_ER_80hr: ACEA Biosciences xCELLigence Real-Time Cell Analysis on Estrogen Receptor Agonism for Proliferation (AID 2282667; active = hit-call score of the fitted dose curve at least 0.9, where 1 is the maximum); conditions: T47D proliferation, impedance (xCELLigence), 80 h
# How it was run: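 Impedance readout (RT-CES) of T47D proliferation at 80 h post-dose; gain of signal vs DMSO baseline. Compounds: 8 conc, 1:4 serial, top 100 uM final, ≤0.5% DMSO; biological duplicate.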
# [2] = ATG_CRE_CIS: Attagene CIS-FACTORIAL HepG2 Assay for human cAMP Responsive Element (CRE) binding protein 3 (AID 2282926); conditions: HepG2 CRE cis-reporter, Attagene multiplexed mRNA; actives raise or lower the signal
# How it was run: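 Readout: fluorescently labelled reporter transcripts resolved by capillary electrophoresis after RT-PCR, taken 24 h post-dosing in transfected HepG2. Endogenous transcription factor activity drives each cis-element reporter; gain or loss of signal fitted relative to DMSO control.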
# [3] = molecular target: CCAAT/enhancer-binding protein beta (Homo sapiens) (UniProt P17676); experiment: ATG_C_EBP_CIS: Attagene CIS-FACTORIAL HepG2 Assay for human CCAAT/Enhancer Binding Protein (C/EBP) beta (AID 2282927); conditions: HepG2 Attagene cis-factorial transcription factor reporter; actives raise or lower the signal
# How it was run: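 RT-PCR/capillary electrophoresis fluorescence of reporter mRNA, 24 h post-dose, in HepG2 cells carrying transfected cis-promoter reporter units. Bidirectional curve fitting against DMSO baseline captures gain or loss of signal.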
# [4] = molecular target: Aryl hydrocarbon receptor (Homo sapiens) (UniProt P35869); experiment: ATG_Ahr_CIS: Attagene CIS-FACTORIAL HepG2 Assay for human Aryl Hydrocarbon Receptor (Ahr) (AID 2282930); conditions: HepG2 AhR cis-factorial reporter transcription; actives raise or lower the signal
# How it was run: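 HepG2 cells transiently transfected with cis-element-driven multiplexed reporter transcription units; endogenous transcription factor activity measured as reporter mRNA 24 h after dosing. RT-PCR, 6-FAM labelling, HpaI digestion, capillary electrophoresis; bidirectional fitting versus DMSO baseline.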
# [5] = ATG_AP_1_CIS: Attagene CIS-FACTORIAL HepG2 Assay for human Activator Protein 1 (AP-1) (AID 2282931); conditions: HepG2 Attagene cis-factorial AP-1 reporter mRNA; actives raise or lower the signal
# How it was run: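 Readout is reporter transcript level from endogenous transcription factor activity, quantified by RT-PCR with fluorescent primer extension and capillary electrophoresis. Transiently transfected HepG2 cells, 24 h exposure. Curves fitted both directions versus DMSO.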
# [6] = ATG_AP_2_CIS: Attagene CIS-FACTORIAL HepG2 Assay for human Activator Protein 2 (AP-2) (AID 2282932); conditions: HepG2 AP-2 cis-reporter, Attagene transcription factor profiling; actives raise or lower the signal
# How it was run: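 Cells (HepG2) transfected with promoter-driven reporter constructs, treated 24 h. Total RNA reverse-transcribed, reporter cDNA PCR-amplified, FAM-labelled by primer extension, digested, resolved by capillary electrophoresis. Activity fitted both directions versus DMSO.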
# [7] = ATG_BRE_CIS: Attagene CIS-FACTORIAL HepG2 Assay for human Bone Morphogenetic Protein (BMP) Response Element (BRE) (AID 2282933); conditions: HepG2 BMP response element reporter, Attagene transcription factor profiling; actives raise or lower the signal
# How it was run: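 Read-out: reporter mRNA induction quantified by RT-PCR and capillary electrophoresis after 24 h chemical exposure of transfected HepG2 cells. Endogenous factor activity on the BMP response element; gain or loss fitted against DMSO baseline.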
# [8] = ATG_DR4_LXR_CIS: Attagene CIS-FACTORIAL HepG2 Assay for human Liver X Receptor (LXR), DR4 submotif (AID 2282929); conditions: HepG2 Attagene DR4 cis-reporter, mRNA transcription; actives raise or lower the signal
# How it was run: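 The endpoint is DR4-element-driven reporter transcripts after 24 h chemical exposure of transfected HepG2 cells. These were measured via RT-PCR and capillary electrophoresis, and gain or loss of signal was fitted relative to DMSO controls.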
# [9] = molecular target: Retinoic acid receptor alpha (Homo sapiens) (UniProt P10276); experiment: ATG_DR5_RAR_CIS: Attagene CIS-FACTORIAL HepG2 Assay for human Retinoic Acid Receptor Alpha (RARE), DR5 submotif (AID 2282934); conditions: HepG2 Attagene cis-factorial RARE DR5 reporter, mRNA; actives raise or lower the signal;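 for AC50: reporter responds to endogenous RAR alpha beta and gamma in HepG2 not RARA alone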
# How it was run: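 HepG2 cells transiently transfected with multiplexed reporter units under cis (DR5 RARE) promoters, so endogenous transcription factor activity is measured. After 24 h compound exposure, reporter mRNA is quantified by RT-PCR with fluorescent labelling and capillary electrophoresis; bidirectional fitting versus DMSO.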
# [10] = ATG_CMV_CIS: Attagene CIS-FACTORIAL HepG2 Assay for human CMV (Internal Marker) (AID 2282928); conditions: HepG2 CMV promoter reporter, transcription factor profiling; actives raise or lower the signal;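 note: endpoint acts as a background internal control marker rather than a target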
# How it was run: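 24 h chemical treatment, HepG2 with transient multi-reporter transfection; RNA → oligo(dT) RT → PCR → 6-FAM extension → HpaI digest → CE fluorescence. Bidirectional fit, DMSO negative control.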
# Aryl hydrocarbon receptor (Homo sapiens), sequence (P35869 whole entry, looked up): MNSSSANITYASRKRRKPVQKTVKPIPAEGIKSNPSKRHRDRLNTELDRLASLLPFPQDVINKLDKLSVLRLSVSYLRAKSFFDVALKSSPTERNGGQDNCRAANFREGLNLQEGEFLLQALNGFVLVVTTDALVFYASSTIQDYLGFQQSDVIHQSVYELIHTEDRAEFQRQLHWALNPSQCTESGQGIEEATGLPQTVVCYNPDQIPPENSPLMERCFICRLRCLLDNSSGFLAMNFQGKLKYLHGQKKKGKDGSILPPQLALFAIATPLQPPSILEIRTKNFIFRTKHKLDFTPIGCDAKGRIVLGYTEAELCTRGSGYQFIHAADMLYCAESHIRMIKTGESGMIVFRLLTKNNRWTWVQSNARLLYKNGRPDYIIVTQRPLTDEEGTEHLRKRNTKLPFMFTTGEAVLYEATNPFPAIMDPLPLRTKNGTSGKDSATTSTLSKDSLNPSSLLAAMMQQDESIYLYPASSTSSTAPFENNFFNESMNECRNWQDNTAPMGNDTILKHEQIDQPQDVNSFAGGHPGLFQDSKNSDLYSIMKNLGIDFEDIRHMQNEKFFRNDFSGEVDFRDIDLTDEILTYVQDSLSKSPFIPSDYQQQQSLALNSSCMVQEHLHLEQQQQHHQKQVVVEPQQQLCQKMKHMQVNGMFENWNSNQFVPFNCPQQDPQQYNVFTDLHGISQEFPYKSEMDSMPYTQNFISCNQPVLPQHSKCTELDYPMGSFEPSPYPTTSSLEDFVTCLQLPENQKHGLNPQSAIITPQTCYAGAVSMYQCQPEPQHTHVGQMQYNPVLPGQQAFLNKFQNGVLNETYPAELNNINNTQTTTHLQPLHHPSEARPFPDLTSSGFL
# CCAAT/enhancer-binding protein beta (Homo sapiens), sequence (P17676 whole entry, looked up): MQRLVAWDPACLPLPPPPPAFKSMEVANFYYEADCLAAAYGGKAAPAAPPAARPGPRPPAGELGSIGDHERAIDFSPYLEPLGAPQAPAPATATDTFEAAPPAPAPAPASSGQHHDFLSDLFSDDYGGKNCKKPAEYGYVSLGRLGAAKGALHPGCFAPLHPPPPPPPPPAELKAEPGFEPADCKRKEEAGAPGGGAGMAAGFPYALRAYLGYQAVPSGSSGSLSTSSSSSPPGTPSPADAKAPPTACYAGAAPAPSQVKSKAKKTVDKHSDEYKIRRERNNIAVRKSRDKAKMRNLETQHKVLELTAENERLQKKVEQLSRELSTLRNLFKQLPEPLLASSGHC
# Retinoic acid receptor alpha (Homo sapiens), sequence (P10276 whole entry, looked up): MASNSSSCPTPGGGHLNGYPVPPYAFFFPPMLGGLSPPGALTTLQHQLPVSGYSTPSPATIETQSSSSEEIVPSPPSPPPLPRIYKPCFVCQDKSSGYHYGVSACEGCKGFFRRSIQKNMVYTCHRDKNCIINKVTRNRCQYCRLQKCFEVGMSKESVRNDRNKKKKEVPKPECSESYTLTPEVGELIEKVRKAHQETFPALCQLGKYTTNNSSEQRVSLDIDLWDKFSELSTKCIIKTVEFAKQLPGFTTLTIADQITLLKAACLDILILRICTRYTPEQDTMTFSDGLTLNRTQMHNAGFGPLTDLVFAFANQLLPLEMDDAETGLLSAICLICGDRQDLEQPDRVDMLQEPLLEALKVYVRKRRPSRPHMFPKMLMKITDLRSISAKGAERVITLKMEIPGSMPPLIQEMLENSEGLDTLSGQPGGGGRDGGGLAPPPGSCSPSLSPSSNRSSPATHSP
compound,measurement,setting,value
C=C(C)C1CC=C(C)CC1 (centres undefined),outcome,[1],inactive
same,outcome,[2],inactive
same,outcome,[3],inactive
same,outcome,[4],inactive
same,outcome,[5],inactive
same,outcome,[6],inactive
same,outcome,[7],inactive
CC(C)CO,outcome,[1],inactive
same,outcome,[2],inactive
same,outcome,[3],inactive
same,outcome,[8],inactive
same,outcome,[4],inactive
same,outcome,[5],inactive
same,outcome,[6],inactive
same,outcome,[7],inactive
same,outcome,[9],inactive
C=Cc1cccc(C)c1,outcome,[1],inactive
same,outcome,[2],inactive
same,outcome,[3],inactive
same,outcome,[8],inactive
same,AC50,[5],31.9 µM (active)
same,outcome,[6],inactive
same,outcome,[7],inactive
same,outcome,[9],inactive
CC(C)=CCCC(C)=CC#N,outcome,[1],inactive
same,outcome,[2],inactive
same,outcome,[3],inactive
same,outcome,[8],inactive
same,outcome,[4],inactive
same,outcome,[5],inactive
same,outcome,[6],inactive
same,outcome,[7],inactive
same,outcome,[9],inactive
CC(=O)C(C)C,outcome,[1],inactive
same,outcome,[2],inactive
same,outcome,[3],inactive
same,outcome,[8],inactive
same,outcome,[4],inactive
same,outcome,[5],inactive
same,outcome,[6],inactive
same,outcome,[7],inactive
same,outcome,[9],inactive
CCCCCCCCCCCCCCCCCCOS(=O)(=O)O,AC50,[1],10.5 µM (active)
same,outcome,[2],inactive
same,outcome,[3],inactive
same,outcome,[8],inactive
same,outcome,[4],inactive
same,AC50,[5],20.3 µM (active)
same,AC50,[6],57.3 µM (active)
same,outcome,[9],inactive
Cn1ccnc1,outcome,[1],inactive
same,outcome,[2],inactive
same,outcome,[3],inactive
same,outcome,[8],inactive
same,outcome,[4],inactive
same,outcome,[5],inactive
same,outcome,[6],inactive
same,outcome,[7],inactive
same,outcome,[9],inactive
C=C(C)C(=O)OCCCCCCCCCCCC,outcome,[1],inactive
same,outcome,[2],inactive
same,outcome,[3],inactive
same,outcome,[8],inactive
same,outcome,[4],inactive
same,outcome,[5],inactive
same,outcome,[6],inactive
same,outcome,[9],inactive
COC(=O)C=Cc1ccccc1,outcome,[1],inactive
same,outcome,[2],inactive
same,outcome,[3],inactive
same,outcome,[8],inactive
same,outcome,[4],inactive
same,outcome,[5],inactive
same,outcome,[6],inactive
same,outcome,[7],inactive
same,outcome,[9],inactive
CCCCCCCCCC[N+](C)(CCCCCCCCCC)CCC[Si](OC)(OC)OC,outcome,[1],inactive
same,AC50,[2],17.5 µM (active)
same,AC50,[3],18.2 µM (active)
same,outcome,[8],inactive
same,outcome,[4],inactive
same,outcome,[5],inactive
same,AC50,[6],15.3 µM (active)
same,outcome,[7],inactive
same,AC50,[9],16.9 µM (active)
CC(=O)/C=C/C1C(C)=CCCC1(C)C (centres undefined),outcome,[2],inactive
same,outcome,[3],inactive
same,outcome,[10],inactive
same,outcome,[8],inactive
same,outcome,[4],inactive
same,outcome,[5],inactive
same,outcome,[6],inactive
same,outcome,[7],inactive
COc1ccc(C(=O)/C(Br)=C\C(=O)O)cc1,outcome,[1],inactive
same,outcome,[2],inactive
same,AC50,[3],129 µM (active)
same,AC50,[8],27.8 µM (active)
same,outcome,[4],inactive
same,AC50,[5],26.4 µM (active)
same,outcome,[6],inactive
same,outcome,[7],inactive
same,outcome,[9],inactive
O=C(OCc1ccccc1)c1ccc(O)cc1,AC50,[1],10.5 µM (active)
same,outcome,[2],inactive
same,outcome,[3],inactive
same,outcome,[8],inactive
same,outcome,[4],inactive
same,outcome,[5],inactive
same,AC50,[7],123 µM (active)
same,outcome,[9],inactive
CO[Si](C)(C)OC,outcome,[1],inactive
same,outcome,[2],inactive
same,outcome,[3],inactive
same,outcome,[8],inactive
same,AC50,[4],0.376 µM (active)
same,outcome,[5],inactive
same,outcome,[6],inactive
same,outcome,[7],inactive
same,outcome,[9],inactive
CC(=O)c1ccccc1O,outcome,[2],inactive
same,outcome,[3],inactive
same,outcome,[10],inactive
same,outcome,[8],inactive
same,outcome,[4],inactive
same,outcome,[5],inactive
same,outcome,[7],inactive
same,outcome,[9],inactive
Oc1c(Cl)cc(Cl)c(Cl)c1Cl,outcome,[2],inactive
same,outcome,[3],inactive
same,outcome,[10],inactive
same,outcome,[5],inactive
same,outcome,[6],inactive
same,outcome,[9],inactive
Cc1cc(C)c(C=O)c(C)c1,outcome,[2],inactive
same,outcome,[3],inactive
same,outcome,[10],inactive
same,outcome,[8],inactive
same,outcome,[5],inactive
same,outcome,[6],inactive
same,outcome,[7],inactive
same,AC50,[9],3.85 µM (active)
O=C1CCCN1C1CCCCC1,outcome,[2],inactive
same,outcome,[3],inactive
same,outcome,[10],inactive
same,outcome,[8],inactive
same,outcome,[4],inactive
same,outcome,[5],inactive
same,outcome,[6],inactive
same,outcome,[9],inactive
CCCCCCO,outcome,[2],inactive
same,outcome,[3],inactive
same,outcome,[8],inactive
same,outcome,[4],inactive
same,outcome,[5],inactive
same,outcome,[7],inactive
same,outcome,[9],inactive
O=C(Cl)c1c(Cl)c(Cl)c(C(=O)Cl)c(Cl)c1Cl,outcome,[2],inactive
same,outcome,[3],inactive
same,outcome,[10],inactive
same,outcome,[8],inactive
same,outcome,[5],inactive
same,outcome,[7],inactive
same,outcome,[9],inactive
CC(C)(O)Cc1ccccc1,outcome,[2],inactive
same,outcome,[3],inactive
same,outcome,[10],inactive
same,outcome,[8],inactive
same,outcome,[4],inactive
same,outcome,[5],inactive
same,outcome,[6],inactive
same,outcome,[7],inactive
same,outcome,[9],inactive
CC(=O)OCCc1ccccc1,outcome,[2],inactive
same,outcome,[3],inactive
same,outcome,[8],inactive
same,outcome,[4],inactive
same,outcome,[5],inactive
same,outcome,[6],inactive
same,outcome,[7],inactive
same,outcome,[9],inactive
Nc1ncnc2nc[nH]c12,outcome,[2],inactive
same,outcome,[3],inactive
same,outcome,[10],inactive
same,outcome,[8],inactive
same,outcome,[4],inactive
same,outcome,[5],inactive
same,outcome,[6],inactive
same,outcome,[7],inactive
same,outcome,[9],inactive
CCCCCCOC(=O)CCCCC(=O)OCCCCCC,outcome,[2],inactive
same,outcome,[3],inactive
same,outcome,[10],inactive
same,outcome,[8],inactive
same,outcome,[4],inactive
same,outcome,[5],inactive
same,outcome,[6],inactive
same,outcome,[7],inactive
same,outcome,[9],inactive
Cc1ccc([N+](=O)[O-])cc1N,outcome,[2],inactive
same,outcome,[3],inactive
same,outcome,[10],inactive
same,outcome,[8],inactive
same,AC50,[4],1.51 µM (active)
same,outcome,[5],inactive
same,outcome,[7],inactive
same,outcome,[9],inactive
c1ccc2c(c1)[nH]c1ccccc12,outcome,[2],inactive
same,outcome,[3],inactive
same,outcome,[8],inactive
same,AC50,[4],18 µM (active)
same,outcome,[5],inactive
same,outcome,[6],inactive
same,outcome,[7],inactive
same,outcome,[9],inactive
